Rows were chosen to be rich in hits. Some 11% of all compounds tested hit in one or more screens of this group.
AMA1 RON2 block – qHTS for Inhibitors of AMA1-RON; Towards Development of Antimalarial Drug Lead: Primary Screen. Plasmodium falciparum AMA1 (3D7) - RON2 peptide interaction. AlphaScreen AMA1-biotinylated RON2 peptide binding. Potency, µM (titrated, usually from 58.2 µM), most hits filed as inhibitors. 360,000 compounds, 0.2% hits. AID 720542, 2013; also: nearly all actives have a fitted effect of over 45% in size
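AMA1 (3D7) with his tag at 25 nM final met compounds first, then biotinylated RON2 peptide at 25 nM; detection used donor plus acceptor beads, 10 µg/mL apiece, read by AlphaScreen after 30 min at room temperature.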
Pf growth 96h – Primary qHTS for delayed death inhibitors of the malarial parasite plastid, 96 hour incubation | P. falciparum luciferase reporter growth, 96 h | Potency, µM (titrated, usually from 28.7 µM), usual class: inhibitors | 320,000 compounds, 6.9% hits
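P. falciparum expressing integrated firefly luciferase, in erythrocytes at 2% hematocrit, 0.05% parasitemia, incubated with compounds 96 h at 37 C, 5% CO2. Growth inhibition read as loss of luminescence; two-generation exposure targets delayed-death apicoplast inhibitors.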
HCV inh – qHTS Assay for Inhibitors of Hepatitis C Virus (HCV); Potency, µM (top dose mostly 41.8 µM), usual class: inhibitors; AID 651820, 2012; 340,000 compounds, 3.4% hits; Huh7.5.1 HCVcc-Cre infection, luciferase reporter, 44 h
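A cell-based infection assay in which seeded cells (1,000 per well) receive test compound after 4 h, are inoculated with HCVcc-Cre at approximately 0.5 moi, and are incubated 44 h before luminescence detection.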
Pf growth 48h – Primary qHTS for delayed death inhibitors of the malarial parasite plastid, 48 hour incubation. 310,000 compounds, 5.9% hits. P. falciparum luciferase growth in erythrocytes, 48 h. Potency, µM (highest dose often 28.7 µM), hits mostly inhibitors
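Erythrocytes infected with P. falciparum carrying an integrated firefly luciferase reporter (2% hematocrit, 0.1% parasitemia final) were exposed to compounds in RPMI 1640 with 0.5% Albumax at 37 C, 5% CO2. Growth inhibition was scored as reduced luminescence.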
AmpC no deterg – qHTS Inhibitors of AmpC Beta-Lactamase (assay without detergent) | 330,000 compounds, 0.52% hits | P00811 | AID 485341, 2010 | Potency, µM (titrated, usually from 57.1 µM), usual class: inhibitors | AmpC nitrocefin hydrolysis, absorbance 480 nm, 0.0001% Triton; also: nearly all actives have a fitted effect of over 20% in size
Target sequence (P00811 whole entry, looked up): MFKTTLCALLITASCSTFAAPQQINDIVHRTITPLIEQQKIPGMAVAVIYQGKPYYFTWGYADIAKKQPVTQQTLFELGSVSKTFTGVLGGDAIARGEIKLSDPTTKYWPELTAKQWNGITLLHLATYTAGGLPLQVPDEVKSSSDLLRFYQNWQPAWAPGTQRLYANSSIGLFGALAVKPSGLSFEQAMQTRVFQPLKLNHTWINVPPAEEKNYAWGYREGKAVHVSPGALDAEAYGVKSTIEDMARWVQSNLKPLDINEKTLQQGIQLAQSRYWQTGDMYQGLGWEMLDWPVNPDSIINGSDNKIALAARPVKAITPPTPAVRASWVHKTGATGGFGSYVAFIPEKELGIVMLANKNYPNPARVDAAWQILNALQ
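20 mM phosphate pH 7.0 + 0.01% (detergent screen) or 0.0001% Triton X-100; 5.3 nM AmpC reagent; cpd preinc 15 min RT; nitrocefin (800 uM stock) to start; A480 q20 s × 4 min; Activity was normalised to no-enzyme and no-compound control wells.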
AmpC inh detg – qHTS Inhibitors of AmpC Beta-Lactamase (assay with detergent) | AID 485294, 2010 | AmpC hydrolysis of nitrocefin, absorbance 480 nm, 0.01% Triton | 370,000 compounds, 0.041% hits | Potency, µM (series often up to 114 µM), usual class: inhibitors | P00811; also: nearly all actives have a fitted effect of over 25% in size
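20 mM phosphate pH 7.0 + 0.01% (detergent screen) or 0.0001% Triton X-100; 5.3 nM AmpC reagent; cpd preinc 15 min RT; nitrocefin (800 uM stock) to start; A480 q20 s × 4 min; Activity was normalised to no-enzyme and no-compound control wells.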
A number is an active result; – = inactive; ? = inconclusive; · = no result shown; [ ] = dose if it differs, or a comment. Calls follow the shape of the dose curve; as a rule, active = well fitted curve in the direction sought with a large enough effect; inconclusive = small, poorly fitted or top-dose-only effect, or another doubt; inactive = no such curve, though single readings can be large; an effect the other way counts as inactive or inconclusive.

SMILES | AMA1 RON2 block | Pf growth 96h | HCV inh | Pf growth 48h | AmpC no deterg | AmpC inh detg
O=C(CCC(C(=O)c1ccccc1)c1ccccc1)c1ccccc1 (stereo not drawn) | – | · | · | · | · | ·
O=C(/C=C/c1cccc([N+](=O)[O-])c1)NCCSCc1ccccc1Cl | – | 2.9µM | – | – | – | –
O=C(O)c1ccc(S(=O)(=O)NC2CCCCCC2)cc1 | – | 12µM | – | – | – | –
CCOC(=O)C(=CNc1cc(C(F)(F)F)ccc1N1CCOCC1)C(=O)OCC | – | ? | ? | 4.1µM | – | –
O=C(c1nc2ccccn2c1CN1CCC(Cc2ccccc2)CC1)N1CCCC1 | – | – | – | 10µM | – | –
COc1ccc(C(C)=O)cc1CSc1nnc(-c2ccncc2)o1 | – | 4.1µM | – | ? | – | –
Cc1ccc(S(=O)(=O)Nc2cc(C(F)(F)F)ccc2N2CCOCC2)c(C)c1 | – | 11.7µM | – | ? | – | –
Nc1cc(=O)[nH]c(SCc2ccc(Cl)cc2Cl)n1 | – | – | 3.16µM | · | – | –
CCN1CCN(CCCNC(=O)Cn2nc(C)n3c(cc4c(OC)cccc43)c2=O)CC1 | · | · | · | · | · | –
COc1cc(OC)c(NC(=O)c2cc3ccccc3cc2O)cc1Cl | – | · | 32µM | · | · | ·
CCCc1nc(SCc2ccccn2)c2c(=O)n(C)c(=O)n(C)c2n1 | – | – | 10µM | · | – | ?
CN(C(=O)c1ccc(NC(=O)Cc2ccc(NC(=O)C3CCN(C(=O)c4ccccc4)CC3)cc2)cc1)C1CC1 | – | 6.57µM | – | ? | – | –
CCOC(=O)CNC(=S)N(Cc1cccs1)C1CCCCC1 | – | 7.4µM | – | – | – | –
CCOC(=O)c1cccc(NC(=O)c2nn(-c3ccc(OC)cc3)c(=O)c3c2c2ccccc2n3C)c1 | · | · | · | · | · | –
COc1cc2c(cc1OC)-c1cc(Nc3ccccc3)nc(=O)n1CC2 | – | ? | – | ? | – | –
O=C(Nc1cccc(C(F)(F)F)c1)C(Sc1ncnc2ccccc12)c1ccccc1 (stereo not drawn) | – | ? | – | 7.38µM | – | –
COc1ccc(CC(=O)NNC2=Nc3cccc4cccc2c34)cc1OC | – | – | – | – | – | –
Cc1ccc(-c2[nH]ncc2/C=N/n2c(COc3ccccc3)nc3ccccc3c2=O)cc1 | – | 10.4µM | 11.2µM | 11.7µM | – | –
Cc1ccc(CNC(=O)c2cc3sc(Cl)cc3n2C)cc1 | · | · | · | · | · | –
CC1CCCCN1Cc1nc2ccccc2c(=O)[nH]1 (stereo not drawn) | – | 0.019µM | – | – | – | –
CC[C@]1(C(=O)OC)[C@H]2C(=O)N(C)C(=O)[C@H]2[C@H]2CN=C(SCc3ccc(Cl)cc3)N21 | – | · | – | · | – | ·
CCN(CC)CCCn1c(C)cc2c(c1=O)C(c1ccccc1)C(C#N)=C(N)O2 (stereo not drawn) | – | ? | ? | ? | – | –
COc1ccc2nc(N3CCN(C(=O)c4ccc5ncsc5c4)CC3)sc2c1 | – | ? | – | ? | – | –
C/C(=N\NC(=O)c1ccc(OC2OCCOC2Oc2ccc(C(=O)N/N=C(\C)c3ccncc3)cc2)cc1)c1ccncc1 (stereo not drawn) | – | ? | ? | 1.7µM | – | –
CCN(CC)S(=O)(=O)c1ccc2c(c1)N(CC(=O)N1CCN(c3ccc(OC)cc3)CC1)C(=O)CO2 | · | · | · | · | · | –
SMILES | AMA1 RON2 block | Pf growth 96h | HCV inh | Pf growth 48h | AmpC no deterg | AmpC inh detg
COC(=O)C1=CN(Cc2ccc(OC)cc2)C=C(C(=O)OC)C1c1cc(OC)c(OC)c(OC)c1 | – | ? | – | 1.31µM | – | –
COc1ccc(C(=O)NC2CC2)cc1OC1CCN(Cc2ccc(F)cc2)CC1 | – | ? | · | – | – | –
O=c1c2ccccc2c(-c2ccccc2)nn1-c1cc(Cl)ccc1[N+](=O)[O-] | – | ? | ? | 8.3µM | – | ?
Cc1ccccc1NC(=O)c1cc2ccccc2o1 | – | 10µM | – | – | – | ?
Cc1ccccc1NC(=O)c1cc(=O)c2ccccc2o1 | – | – | – | – | – | –
Cc1ccc2nc3sc(C(=O)Nc4ccc(N5CCOCC5)cc4)c(N)c3cc2c1 | · | ? | – | ? | 0.355µM | –
Cc1c(-c2ccc(O)cc2)nc2nc(-c3ccccc3)c(-c3ccccc3)nn12 | · | 2.1µM | · | 0.41µM | – | –
Cc1cccc(Cn2c(=O)n(CCc3ccccc3)c(=O)c3sc4ccccc4c32)c1 | · | · | · | · | · | –
CNC(=O)COC(=O)c1c2c(nc3ccccc13)CCC2 | – | ? | – | 13.1µM | – | –
N#CCCN1CCN(S(=O)(=O)c2ccc(S(=O)(=O)NCc3ccccc3)cc2)CC1 | – | ? | – | – | 10µM | ?
Cc1cccc(CNS(=O)(=O)c2ccc(-c3coc(C)n3)cc2)c1 | · | · | · | · | · | –
O=C(NC1CCCCC1)c1ccc(Cn2c(SCc3cccc(F)c3)nc3cccnc32)cc1 | · | · | · | · | · | –
CCC(Oc1ccccc1)C(=O)Nc1cc(C(F)(F)F)ccc1N1CCOCC1 (stereo not drawn) | – | 1.5µM | ? | 1.7µM | – | ?
CC(=O)c1ccc(OCc2cc(C(=O)N(C)Cc3nc4c(C)cccc4[nH]3)no2)cc1 | – | – | – | ? | – | ?
CC(C)CN(C(=O)COC(=O)C12CC3CC(CC(Cl)(C3)C1)C2)c1c(N)n(Cc2ccccc2)c(=O)[nH]c1=O | – | ? | – | 4.7µM | – | ?
COC(=O)[C@@]1(Cc2ccc(F)cc2)[C@H]2c3cc(C(=O)N(C)C)n(Cc4ccsc4Br)c3C[C@H]2CN1C(=O)c1ccccc1 | – | · | · | · | · | ·
COc1ccc(C(=O)C(CN2CCCC2)c2ccccc2)cc1 (stereo not drawn) | – | – | ? | 13.1µM | – | –
Cc1c(C(=O)NCCSCc2ccccc2Cl)cccc1[N+](=O)[O-] | – | – | ? | ? | 0.25µM | –
COc1cccc(OCC(O)CN2C(C)CCCC2C)c1 (stereo not drawn) | – | – | – | – | – | ?
O=C(CCCN1C(=O)/C(=C/c2cccs2)SC1=S)NNC(=O)c1cccnc1 | – | 15µM | – | ? | – | –
COc1cc(OC)c(NC(=O)C(C)n2nc(-c3ccc(C)cc3)c3c(c2=O)CCCC3)cc1Cl (stereo not drawn) | · | · | · | · | · | –
CC1CCC2(CC1)NC(=O)N(CC(=O)Nc1cccc(S(=O)(=O)N3CCOCC3)c1)C2=O (stereo not drawn) | – | – | – | – | – | –
Cc1ccc(C2(c3ccccc3)NC(=O)N(CC(=O)N3CC(=O)Nc4ccccc43)C2=O)cc1C (stereo not drawn) | – | 3.7µM | ? | 2.3µM | – | –
